Only some compounds are listed: those with a hit (about 3.2% of all), similar ones and a draw of the others.
CRFBP-R2 agonist – agonists of human CRF-binding protein/CRF-R2 receptor complex. HEK293 CRF-R2/CRF-BP, calcium dye fluorescence (FLIPR); percent of saturating CRF peptide response. activation, % at 13.2 µM. actives 0.46% (n = 350,000);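 active means activation of at least 50%, plus an integration ratio under a set limit after plate pattern correction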;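 further: plate controls were neutral control wells without compound for no effect and CRF at EC100 for full effect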
CRFR2-BP antag – blocks CRF-induced signaling of the CRF-BP/CRF-R2 complex; actives 0.59% (n = 350,000); AID 588475; HEK293 CRF-R2/CRF-BP, CRF-induced calcium fluorescence; inhibition, % at 11.8 µM;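 active means inhibition of the ligand-induced calcium signal above about 50% at the single tested concentration, limit read from the data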
aDG glyco up – increases alpha dystroglycan glycosylation. Pro5-aDG cells, alpha-DG glycosylation AlphaScreen (IIH6); 0% Pro5, 100% B10-LARGE cell signal. activation, % at 10 µM. actives 0.22% (n = 360,000). AID 624168;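 active means activation of at least 8% versus controls, or a plate z-score of at least 8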;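 further: Pro5 are CHO cells carrying HIG-tagged alpha-DG that lacks glycosylation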
FAS-TE inh – blocks the thioesterase domain of human fatty acid synthase. recombinant FAS-TE, OMFH fluorogenic substrate, fluorescence endpoint. inhibition, % at 15 µM. actives 0.67% (n = 360,000). AID 602261;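 active means compounds whose normalised, plate-corrected inhibition of enzyme fluorescence in the single-dose primary screen is 50% or more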;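 further: 0% = DMSO with enzyme and 100% = substrate without enzyme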
PfG6PD inh – PfG6PD (Plasmodium falciparum) enzyme inhibition. inhibition, % at 20 µM. PfGluPho enzyme, NADPH resazurin-diaphorase fluorescence. actives 0.78% (n = 350,000). AID 504690;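 active means inhibition reaching at least a set limit at 20 µM in the primary screen, cut at about 59% in these data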;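 further: 0% = DMSO wells with substrate and 100% = DMSO wells lacking glucose-6-phosphate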
Cardio protect – protects H9c2 cardiomyocytes from peroxide injury | H2O2 injury protection, ATPLite, 2 h | actives 0.63% (n = 360,000) | protection from H2O2 cell death, % at 20 µM;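 active means compounds giving at least 50% protection of heart cells from peroxide-induced death in the single-dose screen, raw or plate-pattern-corrected value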;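 further: 0% = DMSO wells with peroxide and 100% = DMSO wells without peroxide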
* hit, by the source's call; · = no result shown.

SMILES	CRFBP-R2 agonist	CRFR2-BP antag	aDG glyco up	FAS-TE inh	PfG6PD inh	Cardio protect
Cc1ccc(S(=O)(=O)NCc2ccccc2)cc1C(=O)N(C)Cc1ccc(F)cc1	-1	-6	0	10	7	-2
O=C(Nc1ccc2oc(-c3ccccc3F)nc2c1)c1ccc([N+](=O)[O-])o1	4	1	0	-3	1	58*
Cc1nnc(SCC(=O)Nc2ncc(Cl)cc2Cl)n1Cc1ccccc1	-1	-3	0	-1	-1	-19
COc1ccccc1/C=C\C(=O)NCC(=O)N/N=C/c1ccc(O)cc1O	-1	-2	0	-2	-30	52*
O=C(CCc1nc2ccccc2c(=O)[nH]1)Nc1nc(-c2cccs2)cs1	7	-11	0	-5	24	65*
Oc1ccc2c(ccc3[nH]cnc32)c1	-2	22	0	-6	4	3
CC(=O)Nc1ccc2c(c1)C(=O)c1ccc(Cl)cc1-2	2	7	0	2	8	-4
CCCCC(CC)CN=C(N)NC(N)=NCCCCCCN=C(N)NC(N)=NCC(CC)CCCC (stereo unspecified)	112*	-71	0	-37	41	-45
CC(C)C1OC2(C)OC(=N)C1(C#N)C(C#N)(C#N)C2c1ccccc1 (stereo unspecified)	62*	-72	0	-5	-4	-2
N#Cc1ccccc1OCC(=O)Nc1nc(-c2ccccn2)cs1	-2	9	2	-6	48	63*
Cc1ccc(/C=C(\CCC(=O)O)c2nc3ccccc3s2)cc1[N+](=O)[O-]	-1	5	-1	35	14	8
CCCN1CCc2c(sc(NC(=O)Cc3ccc(F)cc3)c2C(N)=O)C1	6	-10	0	-7	-4	0
CCC1CCCCN1Cc1ccc(OC)c(C)c1 (stereo unspecified)	65*	38	0	-3	9	4
CCOC(=O)C1(Cc2ccc(Cl)cc2)CCN(C(=O)c2sc(C)nc2C)CC1	-1	-4	2	3	-11	-13
O=C(OCCN1C(=O)c2ccccc2C1=O)c1cc(S(=O)(=O)N2CCOCC2)ccc1Cl	0	4	0	2	-4	47
N#CCCn1nc(-c2ccccc2)c2ccccc2c1=O	-2	8	0	-5	1	10
CC1CCC(NC(=O)CCN2C(=O)C3CC=CCC3C2=O)CC1 (stereo unspecified)	-1	106*	0	-5	-2	11
CS(=O)(=O)Nc1nc2n(n1)C(c1ccccc1)C=C(c1ccc(Br)cc1)N2 (stereo unspecified)	139*	-116	0	-63	-19	8
Cc1noc(C(F)(F)F)c1C(=O)NNC(=O)c1cccc(C(F)(F)F)c1	2	114*	0	-8	-7	-3
Cc1ccc(CSc2nnc(-c3ccncc3)n2CC2CCCO2)cc1 (stereo unspecified)	4	-11	0	-14	-19	1
CCOC(=O)C1=C(C)N=C2SC(C(=O)OC)=CC(=O)N2C1c1cc(OC)c(OC)c(OC)c1 (stereo unspecified)	-3	22	0	20	29	-6
CNc1ccc2c3c(cccc13)C(=O)N(C)C2=O	170*	-118	0	-161	33	13
CCOc1ccc(C(C(=O)NCC2CCCO2)N(Cc2cccs2)C(=O)c2snc(C(N)=O)c2N)cc1 (stereo unspecified)	0	-9	0	4	-16	68*
COc1ccc2nc3cccc(OC)c3nc2c1	19	3	0	-5	55	58*
O=C(Nc1ccc(N2CCOCC2)c(Cl)c1)c1cc2ccccc2o1	-2	14	0	17	126*	4
SMILES	CRFBP-R2 agonist	CRFR2-BP antag	aDG glyco up	FAS-TE inh	PfG6PD inh	Cardio protect
O=C1Nc2ccccc2N(O)N1c1cc(-c2cccc(Cl)c2)no1	49	50*	0	-6	-33	-1
CCOc1cc(/C=N/O)ccc1OS(=O)(=O)c1ccc(C)cc1	2	-8	0	-8	15	12
O=[N+]([O-])c1ccc(OC(F)F)c(/C=N/n2cnnc2)c1	0	14	0	4	-16	6
O=C(Nc1ccc(N2CCN(c3ccccc3)CC2)c(F)c1)C1CC1	1	58*	0	-2	-17	-4
Cc1ccc2nc(-c3ccc(NC(=S)NC(=O)C(C)C)cc3)sc2c1	3	-3	0	4	-1	-9
CC(=O)Nc1cccc(N)c1	-2	7	0	-5	20	2
CCOC(=S)SCC(=O)N1CCc2cc(OC)ccc2C1C1C(=O)CCCC1=O (stereo unspecified)	-4	18	0	-10	-18	-4
c1ccc(-c2nnc(C3CC(c4ccncc4)=NO3)o2)cc1 (stereo unspecified)	0	6	0	-8	-3	5
Cc1cc(C)n(CCNC(=O)CC2C(=O)NCCN2CC2CCCCC2)n1 (stereo unspecified)	1	-18	0	-10	5	-2
Clc1ccccc1OCc1nc(-c2ccc(Br)o2)no1	4	14	0	27	7	-17
COc1ccc(-n2c(SCC(=O)C(C)(C)C)nc3c(sc(=S)n3-c3ccccc3)c2=O)c(OC)c1	1	19	0	17	78*	0
CC(C)N1CCc2c(sc(NC(=O)c3ccc4ccccc4c3)c2C(N)=O)C1	124*	-115	2	-10	17	-9
CC[C@]1(C(=O)OC)[C@H]2C(=O)N(Cc3ccccc3)C(=O)[C@H]2[C@H]2CN=C(SC)N21	0	-8	0	-7	-2	-4
O=C(NCC(=O)N(c1cccc(F)c1)C(C(=O)NC1CCCC1)c1cccnc1)c1cccs1 (stereo unspecified)	1	-4	0	-9	-7	7
O=C(CCc1nc2ccccc2c(=O)[nH]1)NCCN1C(=O)S/C(=C\c2ccc(OC(F)F)cc2)C1=O	-1	3	0	15	-2	69*
COc1ccc(CNc2cc(C)ccc2C)c(OC)c1OC	1	33	0	8	11	-11
C[C@@H]1CN([C@@H](C)CO)S(=O)(=O)c2ccc(C#CC3CCCCC3)cc2O[C@@H]1CN(C)Cc1cccnc1	6	-16	0	35	57	3
CC(=O)Nc1nonc1NC(C)=O	1	-10	0	-6	-12	-1
COc1ccc(CNC(=O)c2cccc3c(-c4cccc(C(N)=O)c4)coc23)cc1OC	·	·	1	-7	·	-8
O=S(=O)(Nc1ccc2c3c(cccc13)CC2)c1ccccc1	0	16	1	12	53	-12
COc1cccc2cc(-c3nc(-c4cccs4)cs3)c(=O)oc12	12	-2	-1	16	-4	87*
COc1cc(OC)nc(Oc2cc(/C=N/O)ccc2OC)n1	-1	-1	0	-11	-12	-3
CC(=O)C1=C(c2ccc(Br)cc2)C(=O)c2ccccc2C1=O	-6	15	-1	38	106*	2

Compound activity: PubChem, Sanford-Burnham Center for Chemical Genomics
